Assay results: PubChem BioAssay

Assay: TOR pathway CIT2 reporter hit retest – S. cerevisiae, GFP fusion, cherry picks, mother/daughter gates, confirmation (AID 2274)
Conditions: S. cerevisiae CIT2-GFP strain, flow cytometry, 3 h; measured here: daughter cell gate; at 10 µM; stronger effect = higher value
`CSc1nc2ccc(S(=O)(=O)N3CCCC3)cc2s1` gave a GFP response, % of DMSO of 75.2%.
`O=C1c2cccc3c([N+](=O)[O-])ccc(c23)C(=O)N1CCc1ccccn1` gave a GFP response, % of DMSO of 156%.
For `COc1ccc(N=Cc2nc(-c3ccccc3)oc2OC(=O)c2ccccc2)cc1`, the GFP response, % of DMSO was 92.1%.
Work on `CS(=O)(=O)Nc1ccc(C2=NN(S(C)(=O)=O)C(c3ccccc3)C2)cc1` (stereo not given) yielded a GFP response, % of DMSO of 112%.
With `Nc1cccc(C(=O)Nc2ccccc2Cl)c1` the GFP response, % of DMSO was 103%.
Work on `CCN(CC)c1ccc(/C=C/c2cccc[n+]2C)c(OC)c1` yielded a GFP response, % of DMSO of 113%.
`O=C(N/N=C/c1cccc(Oc2ccccc2)c1)c1ccncc1` showed a GFP response, % of DMSO of 97.6%.
`N/C(Cc1ccc(Cl)cc1Cl)=N\OC(=O)c1ccccc1` showed a GFP response, % of DMSO of 117%.
Work on `CCC(=O)N/C(N)=N/c1nc2ccccc2o1` yielded a GFP response, % of DMSO of 97.2%.
For `Cc1cccc2nc(-c3cccnc3)c(NCCC(C)C)n12`, the GFP response, % of DMSO was 99.7%.
For `CCOc1ccc(C(Nc2cccnc2)c2cc(Cl)c3cccnc3c2O)cc1` (stereo not given), the GFP response, % of DMSO was 108%.
Compound `Nc1cccnc1S(=O)(=O)c1ccccc1` has a GFP response, % of DMSO of 99.7%.
In the case of `O=C1ON=C(c2ccccc2)/C1=C/c1ccco1`, the GFP response, % of DMSO is reported as 92.7%.
Work on `COc1cc(NC(=O)c2c(OC)cccc2OC)ccc1NC(=O)c1cc2ccccc2o1` yielded a GFP response, % of DMSO of 98.3%.
`Cc1cc(NC(=O)c2cc3ccccc3o2)ccc1NC(=O)c1ccccc1` showed a GFP response, % of DMSO of 101%.
Compound `Clc1cccc(Cn2ncc3ccccc32)c1` has a GFP response, % of DMSO of 95.4%.
`Cc1ccccc1NC(=O)CC1SC(=O)N(c2ccccc2)C1=O` (stereo not given) gave a GFP response, % of DMSO of 108%.
In the case of `CCOC(=O)c1sc(NC(=O)CN2C(=O)c3cccc4cccc(c34)C2=O)nc1C`, the GFP response, % of DMSO is reported as 101%.
Work on `COc1ccc(C(=O)Nc2cccc(C)c2)cc1` yielded a GFP response, % of DMSO of 108%.
`COc1ccc(C2CC(c3cccs3)=NN2S(=O)(=O)c2ccc(C)cc2)cc1` (stereo not given) showed a GFP response, % of DMSO of 106%.
Compound `O=C1c2ccsc2SCCN1Cc1ccccc1` has a GFP response, % of DMSO of 91.7%.
In the case of `CCCOc1ccc(C(=O)NNC(=S)NC(=O)c2ccco2)cc1`, the GFP response, % of DMSO is reported as 132%.
For `CCc1c2ccccc2nn1-c1ccccc1C(=O)C(C)=O`, the GFP response, % of DMSO was 99.3%.
Compound `Cc1c(Br)cc(C(=O)O)c(C)c1C` has a GFP response, % of DMSO of 95.6%.
Compound `CSC1=NS(=O)(=O)c2c(C)nn(C)c2S1` has a GFP response, % of DMSO of 90.5%.
In the case of `O=S(=O)(c1ccc(Cl)cc1)c1ccccn1`, the GFP response, % of DMSO is reported as 101%.
Work on `COc1cccc(C(=O)/C=C/c2ccc(SC)cc2)c1` yielded a GFP response, % of DMSO of 99.1%.
`Cc1ccc(N2C(=O)CC(Sc3ncn[nH]3)C2=O)cc1C` (stereo not given) gave a GFP response, % of DMSO of 112%.
`O=C(NCc1ccccn1)c1cc(-c2ccc(Cl)cc2)oc1C(F)(F)F` gave a GFP response, % of DMSO of 98.1%.
For `O=C(CSc1cccc[n+]1[O-])c1cc2ccccc2o1`, the GFP response, % of DMSO was 111%.
For `S=c1[nH]nc(NCCCN2CCOCC2)s1`, the GFP response, % of DMSO was 100%.
Work on `Cc1cccc(N=c2c([N+](=O)[O-])nn(-c3ccc(Cl)cc3)n2O)c1` yielded a GFP response, % of DMSO of 103%.
In the case of `COc1ccc(CCN2C(=O)c3cccc4cccc(c34)C2=O)cc1OC`, the GFP response, % of DMSO is reported as 101%.
In the case of `COc1ccc(C(=O)NC(=S)Nc2ccc(CN3CCOCC3)cc2)cc1`, the GFP response, % of DMSO is reported as 99.2%.
`CCOc1ccccc1N1CCN(C(=O)c2ccccc2)CC1` showed a GFP response, % of DMSO of 100%.
Work on `CCOC(=O)C(=Cc1ccc(F)cc1)C(=O)OCC` yielded a GFP response, % of DMSO of 94.8%.
With `O=C(O)c1ccn2c(C(=O)c3ccccc3)c(-c3ccccc3)cc2c1` the GFP response, % of DMSO was 95.4%.
`CCc1nnc(N2C(=O)c3cccc4cccc(c34)C2=O)s1` showed a GFP response, % of DMSO of 101%.
For `CC1CCCN(CCCNC(=O)C2CCN(S(=O)(=O)N3CCC4(CC3)OCCO4)CC2)C1` (stereo not given), the GFP response, % of DMSO was 106%.
`COc1ccccc1NC(=O)c1ccc(N)cc1` showed a GFP response, % of DMSO of 104%.

Same assay, conditions: S. cerevisiae CIT2-GFP strain, flow cytometry, 3 h; measured here: mother cell gate; at 10 µM; stronger effect = higher value
`CSc1nc2ccc(S(=O)(=O)N3CCCC3)cc2s1` showed a GFP response, % of DMSO of 80.5%.
`O=C1c2cccc3c([N+](=O)[O-])ccc(c23)C(=O)N1CCc1ccccn1` gave a GFP response, % of DMSO of 144%.
With `COc1ccc(N=Cc2nc(-c3ccccc3)oc2OC(=O)c2ccccc2)cc1` the GFP response, % of DMSO was 91.8%.
`CS(=O)(=O)Nc1ccc(C2=NN(S(C)(=O)=O)C(c3ccccc3)C2)cc1` (stereo not given) showed a GFP response, % of DMSO of 114%.
Work on `Nc1cccc(C(=O)Nc2ccccc2Cl)c1` yielded a GFP response, % of DMSO of 101%.
Work on `CCN(CC)c1ccc(/C=C/c2cccc[n+]2C)c(OC)c1` yielded a GFP response, % of DMSO of 111%.
Compound `O=C(N/N=C/c1cccc(Oc2ccccc2)c1)c1ccncc1` has a GFP response, % of DMSO of 96%.
`N/C(Cc1ccc(Cl)cc1Cl)=N\OC(=O)c1ccccc1` gave a GFP response, % of DMSO of 157%.
`CCC(=O)N/C(N)=N/c1nc2ccccc2o1` gave a GFP response, % of DMSO of 99.7%.
With `Cc1cccc2nc(-c3cccnc3)c(NCCC(C)C)n12` the GFP response, % of DMSO was 94.4%.
`CCOc1ccc(C(Nc2cccnc2)c2cc(Cl)c3cccnc3c2O)cc1` (stereo not given) showed a GFP response, % of DMSO of 94.9%.
Compound `Nc1cccnc1S(=O)(=O)c1ccccc1` has a GFP response, % of DMSO of 97.7%.
In the case of `O=C1ON=C(c2ccccc2)/C1=C/c1ccco1`, the GFP response, % of DMSO is reported as 70%.
With `COc1cc(NC(=O)c2c(OC)cccc2OC)ccc1NC(=O)c1cc2ccccc2o1` the GFP response, % of DMSO was 93.3%.
In the case of `Cc1cc(NC(=O)c2cc3ccccc3o2)ccc1NC(=O)c1ccccc1`, the GFP response, % of DMSO is reported as 99.7%.
Work on `Clc1cccc(Cn2ncc3ccccc32)c1` yielded a GFP response, % of DMSO of 95%.
Compound `Cc1ccccc1NC(=O)CC1SC(=O)N(c2ccccc2)C1=O` (stereo not given) has a GFP response, % of DMSO of 94.9%.
`CCOC(=O)c1sc(NC(=O)CN2C(=O)c3cccc4cccc(c34)C2=O)nc1C` showed a GFP response, % of DMSO of 97.3%.
Work on `COc1ccc(C(=O)Nc2cccc(C)c2)cc1` yielded a GFP response, % of DMSO of 108%.
For `COc1ccc(C2CC(c3cccs3)=NN2S(=O)(=O)c2ccc(C)cc2)cc1` (stereo not given), the GFP response, % of DMSO was 106%.
`O=C1c2ccsc2SCCN1Cc1ccccc1` gave a GFP response, % of DMSO of 90.2%.
In the case of `CCCOc1ccc(C(=O)NNC(=S)NC(=O)c2ccco2)cc1`, the GFP response, % of DMSO is reported as 121%.
In the case of `CCc1c2ccccc2nn1-c1ccccc1C(=O)C(C)=O`, the GFP response, % of DMSO is reported as 98.2%.
Compound `Cc1c(Br)cc(C(=O)O)c(C)c1C` has a GFP response, % of DMSO of 99.3%.
With `CSC1=NS(=O)(=O)c2c(C)nn(C)c2S1` the GFP response, % of DMSO was 78.1%.
With `O=S(=O)(c1ccc(Cl)cc1)c1ccccn1` the GFP response, % of DMSO was 105%.
`COc1cccc(C(=O)/C=C/c2ccc(SC)cc2)c1` showed a GFP response, % of DMSO of 99.7%.
With `Cc1ccc(N2C(=O)CC(Sc3ncn[nH]3)C2=O)cc1C` (stereo not given) the GFP response, % of DMSO was 97.3%.
`O=C(NCc1ccccn1)c1cc(-c2ccc(Cl)cc2)oc1C(F)(F)F` gave a GFP response, % of DMSO of 101%.
For `O=C(CSc1cccc[n+]1[O-])c1cc2ccccc2o1`, the GFP response, % of DMSO was 104%.
Compound `S=c1[nH]nc(NCCCN2CCOCC2)s1` has a GFP response, % of DMSO of 103%.
`Cc1cccc(N=c2c([N+](=O)[O-])nn(-c3ccc(Cl)cc3)n2O)c1` showed a GFP response, % of DMSO of 108%.
For `COc1ccc(CCN2C(=O)c3cccc4cccc(c34)C2=O)cc1OC`, the GFP response, % of DMSO was 96.8%.
Work on `COc1ccc(C(=O)NC(=S)Nc2ccc(CN3CCOCC3)cc2)cc1` yielded a GFP response, % of DMSO of 98.1%.
With `CCOc1ccccc1N1CCN(C(=O)c2ccccc2)CC1` the GFP response, % of DMSO was 99.1%.
Compound `CCOC(=O)C(=Cc1ccc(F)cc1)C(=O)OCC` has a GFP response, % of DMSO of 92.3%.
For `O=C(O)c1ccn2c(C(=O)c3ccccc3)c(-c3ccccc3)cc2c1`, the GFP response, % of DMSO was 97.3%.
For `CCc1nnc(N2C(=O)c3cccc4cccc(c34)C2=O)s1`, the GFP response, % of DMSO was 99.3%.
In the case of `CC1CCCN(CCCNC(=O)C2CCN(S(=O)(=O)N3CCC4(CC3)OCCO4)CC2)C1` (stereo not given), the GFP response, % of DMSO is reported as 106%.
Compound `COc1ccccc1NC(=O)c1ccc(N)cc1` has a GFP response, % of DMSO of 101%.
